A selection: hits, their analogues and other compounds. The true share with any hit is near 2.9%.
IDH1 R132H inh: inhibitors of human mutant IDH1 R132H; O75874; IDH1-R132H enzyme, NADPH consumption, diaphorase/resazurin fluorescence; Potency, µM (highest dose often 76.6 µM), without a hit: at the highest dose activity change, negative = inhibition, hits mostly inhibitors; actives 0.093% (n = 390,000); note: potency is the fitted concentration of half-maximal effect; % is set by controls: 0 for no effect and ±100 for the full control effect; nearly all actives have a fitted effect of over 65% in size
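IDH1-R132H (0.5 ug/mL dispensed) in pH 7.5 Tris buffer was preincubated 30 min with compound, then given a substrate mix of 0.016 mM NADPH and 2 mM alpha-KG for 80 min at room temperature; remaining NADPH was read by diaphorase/resazurin fluorescence.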
DRD3 antagonist: antagonists of human D3 dopamine receptor. D3R cells, DiscoveRx beta-arrestin luminescence, antagonist mode; active compounds read low. AID 652054. actives 2.5% (n = 360,000). max response, negative = inhibition, %; in the data active = max response below about -50%; inconclusive = no clear call, values can overlap the other calls; note: % is set by controls: 0 for no effect and ±100 for the full control effect
Target sequence (P35462 whole entry, looked up): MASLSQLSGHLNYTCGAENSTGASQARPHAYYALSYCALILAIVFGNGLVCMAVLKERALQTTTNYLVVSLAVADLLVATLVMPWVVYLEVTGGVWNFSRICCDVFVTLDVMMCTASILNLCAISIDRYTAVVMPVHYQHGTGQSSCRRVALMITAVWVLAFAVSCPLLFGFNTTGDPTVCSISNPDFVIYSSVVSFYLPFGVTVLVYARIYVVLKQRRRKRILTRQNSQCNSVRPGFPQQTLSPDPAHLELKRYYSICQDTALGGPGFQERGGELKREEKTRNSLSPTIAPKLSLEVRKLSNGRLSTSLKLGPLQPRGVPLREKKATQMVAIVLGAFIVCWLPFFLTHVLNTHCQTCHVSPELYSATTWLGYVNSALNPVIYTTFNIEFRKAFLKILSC
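Cells expressing the human receptor were seeded at 1500 cells/well, incubated overnight at 37 degrees C in 5% CO2, then exposed to library compounds with dopamine controls for 90 minutes at 37 degrees C before luminescent detection.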
D3 ag: D3 dopamine receptor (human) agonism | P35462 | D3R DiscoveRx beta-arrestin cells, luminescence, 90 min | max activation, % | actives 0.58% (n = 410,000) | AID 652048; in the data active = max activation above about 30%; note: 0% is about no effect
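Agonist mode: compounds and dopamine controls were applied to plated cells for 90 min at 37 degrees C after an overnight attachment at 1500 cells/well. Luminescent read-out followed 30 - 60 minutes at room temperature with DiscoveRx detection reagent.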
B2AR arrestin: recruits beta-arrestin to the human beta2-adrenergic receptor. AID 492947. actives 0.02% (n = 330,000). Potency, µM (titrated, usually from 46.1 µM), for inactives: at the top dose activation, usual class: activators. beta-arrestin recruitment to beta2AR, cell-based reporter. P07550;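 note: potency is the fitted concentration of half-maximal effect; 0% = DMSO controls and full agonism = EC100 isoproterenol or metaproterenol; nearly all actives have a fitted effect of over 65% in size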
Integrin act MD: integrin-mediated muscular dystrophy alleviation activation; alpha7betagal myoblasts, beta-gal FDG fluorescence, 48 h; Potency, µM (doses to about 38.3 µM), for inactives: at the top dose activation, most hits filed as activators; actives 0.064% (n = 350,000); AID 624291;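 note: potency is the fitted concentration of half-maximal effect; 100% = response of the positive control SU9516; nearly all actives have a fitted effect of over 60% in size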
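alpha7betagal+/- myoblasts (passage 13, 250/well) treated 48 h at 37C with compounds at 1:260 dilution of DMSO stock. Lysed, then beta-galactosidase activity read as FDG fluorescence (ex 480/em 540) after 30 min, with pre-read for autofluorescence.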
Starred values were filed as active, the others as inactive; ? = inconclusive; · = no result given. Unless noted, calls come from the whole dose curve; as a rule, active = well fitted curve in the direction sought with a large enough effect; inconclusive = small, poorly fitted or top-dose-only effect, or another doubt; inactive = no such curve, though single readings can be large; an effect the other way counts as inactive or inconclusive.

SMILES	IDH1 R132H inh	DRD3 antagonist	D3 ag	B2AR arrestin	Integrin act MD
CCOc1ccc(NC(=O)c2nn(C)c3c2COc2ccccc2-3)cc1	-12.0%	·	55.2*	·	·
Cc1nc(SCC(=O)N2c3ccccc3Sc3ccccc32)n[nH]1	0.4%	-56.7*	-6.9	0.3%	13.1%
CCOc1ccccc1/C=C/c1onc(C)c1S(=O)(=O)N1CCC(C(=O)N(CC)CC)CC1	-4.2%	-18.8	-14.6	0.0%	1.8%
O=C(CSc1n[nH]c(-c2cccs2)n1)N1CCN(S(=O)(=O)c2ccc3ccccc3c2)CC1	7.7%	-69.7*	-1.8	-0.2%	-27.2%
COc1ccc(NS(=O)(=O)c2cccc(C(=O)NCC(c3ccccc3)N(C)C)c2)cc1 (configuration not stated)	0.0%	?	-32.6	0.2%	19.1%
Cc1ccccc1OCCCCn1nnc2sc3c(c2c1=O)CCC(C)C3 (configuration not stated)	·	·	-0.4	·	·
COc1cc(/C=N/NC(=O)c2ccccn2)ccc1OC(=O)c1ccc(Br)cc1	4.2%	4.2	37.4*	-0.3%	?
O=C(NC(c1ccc(Cl)cc1)c1ccsc1)C1CCN(CCOc2ccc(Cl)cc2)CC1 (configuration not stated)	·	-84.3*	-15.9	·	·
CO/N=C(\C(=O)N[C@@H]1C(=O)N2C(C(=O)O)=C(CSc3nc(C)c(CC(=O)O)s3)CS[C@H]12)c1csc(N)n1	·	·	3.2	·	·
COc1cc(Br)c(C[N+]2(CCOCCC3CCC4CC3C4(C)C)CCOCC2)cc1OC (configuration not stated)	·	·	0.0	·	·
c1ccc2c(c1)ccn1c(Cc3ccsc3)c(C3CCCCC3)nc21	·	-82.6*	-17.2	·	·
COc1ccccc1C(=O)Nc1nnc(S(=O)(=O)N(C)c2ccc(Cl)cc2)s1	0.0%	·	-32.8	·	·
Cc1ccc2occ(CC(=O)N(Cc3ccc(Cl)cc3)Cc3ccco3)c2c1	-8.5%	·	8.1	·	·
Cc1cccc(C)c1-n1c(C)cc(/C=N/NC(N)=S)c1C	-11.0%	-83.9*	-10.1	?	-8.6%
COC(=O)C1(Cc2cc(-c3ccc(OC)cc3OC)no2)CCN(C(=O)OC(C)(C)C)CC1	1.7%	-13.1	77.1*	0.6%	12.4%
Cc1ccccc1NS(=O)(=O)c1ccc(C(=O)N2CCCCCCC2)cc1	-1.8%	-13.6	-22.1	0.0%	?
CC1CCC(NC(=O)c2ccc3c(c2)N(Cc2ccccc2)C(=O)c2ccccc2S3=O)CC1 (configuration not stated)	-7.8%	·	-25.1	·	·
CCC(=O)N1c2ccccc2CC1C(=O)NCCCN1CCN(c2cccc(Cl)c2)CC1 (configuration not stated)	-5.6%	·	-24.3	·	·
O=C(NCCN1CCN(c2cccc(Cl)c2)CC1)c1ccc(CSc2nc3ccncc3[nH]2)cc1	-8.0%	-21.1	49.0*	0.3%	-43.8%
NCc1ccccc1Sc1ccccc1CO	·	·	-14.9	·	·
CCOc1ccc(CNC(=O)c2ccccc2NC(=O)c2nsc3ccccc23)cc1	10.3%	·	-17.2	·	·
COC(=O)CCN(C(=O)C1CCN(S(=O)(=O)c2c(C)noc2/C=C/c2ccccc2F)CC1)c1ccccc1	-20.0%	·	0.5	·	·
Cc1ccccc1-c1noc(CSc2nnc(Cc3ccccc3)n2-c2ccc(F)cc2)n1	-16.9%	·	8.7	·	·
C/C(=C\c1ccccc1)CN1CCN(c2ccccc2)CC1	8.9%	-108.7*	-26.9	0.0%	-20.6%
CC(=O)c1c(C)oc2c1C(=O)c1ccccc1C2=O	2.8%	-16.9	-16.8	-0.6%	0.5%
SMILES	IDH1 R132H inh	DRD3 antagonist	D3 ag	B2AR arrestin	Integrin act MD
C[C@H](CO)N1C[C@H](C)[C@@H](CN(C)S(=O)(=O)c2ccccc2)Oc2ccc(NC(=O)CCC(F)(F)F)cc2C1=O	-7.6%	4.2	34.8*	-0.2%	-23.7%
CCOC(=O)c1cccc(NC(=O)CC2C(=O)N(c3ccc(OC)cc3)C(=O)N2C2CCCC2)c1 (configuration not stated)	15.3%	·	-6.8	·	·
COc1cc(OC)cc(C(=O)N2CCC(N3CCN(c4ccccc4)CC3)CC2)c1	8.3%	-63.3*	7.8	-0.3%	-21.0%
CC(CC(=O)Nc1ccc2c(c1)c(=O)n(C)n2-c1ccccc1F)c1ccccc1 (configuration not stated)	·	-89.5*	-21.9	·	·
COc1cc2c(cc1NC(=O)CN(C)Cc1ccc(OC)c(OC)c1)oc1ccccc12	-22.3%	43.3	37.8*	-0.9%	-2.2%
Oc1ccc(Cl)cc1CNCC1CCCCC1	5.1%	-75.6*	-49.0	-1.0%	9.1%
Cc1ccnc(SCc2ccc([N+](=O)[O-])cc2)n1	-13.4%	-57.4*	-4.5	0.2%	24.9%
O=C1C2CCCN2C(=O)N1CCN1CCN(CCO)CC1 (configuration not stated)	-0.1%	-10.3	3.3	-0.4%	-12.5%
COc1ccc(C(=O)CCN2CCN(c3ccccc3F)CC2)cc1	-6.2%	-98.9*	-10.2	-0.4%	-49.7%
Cc1ccccc1N1CCN(CCCCN2C(=O)C3CCCN3C2=O)CC1 (configuration not stated)	1.7%	-84.1*	-14.2	-2.8%	-18.4%
Cc1ccc(N(CC(=O)NCc2cccs2)S(=O)(=O)c2cccs2)cc1	8.2%	0.0	2.8	0.1%	19.9%
CC(C)c1cc(Cn2c3ccccc3c(=O)n2C(C)Cn2cc(C3=CCCCC3)nn2)on1 (configuration not stated)	·	16.5	-4.0	·	·
O=C(CSc1nc2ccccc2[nH]1)N1c2ccccc2Sc2ccccc21	7.2%	-9.4	-25.5	1.3%	14.8%
COc1ccccc1-c1cc(C(=O)N/N=C/c2ccoc2)c2ccccc2n1	6.0%	-50.7*	-7.6	0.4%	-20.2%
c1ccc2c(c1)nc1n2CCN1CCNC1CCCCC1	2.1%	0.0	-0.9	2.8%	-0.6%
CCN1C[C@@H]2[C@@H]3C(=O)N(Cc4ccccc4)C(=O)[C@@H]3[C@](C)(C1=O)N2C(=O)c1ccccc1	-0.6%	0.0	43.4*	·	11.0%
O=C1C(Nc2ccccc2)=C/C(=N/S(=O)(=O)c2cccs2)c2ccccc21	16.7%	-85.4*	-38.4	-1.3%	-47.2%
COc1ccc(Cl)cc1NC(=O)CCN1CCN(Cc2ccccc2)CC1	-4.8%	?	-3.3	0.3%	-34.6%
CCOC(=O)CNC(=O)CSc1cn(CC(=O)N2CCCCCC2)c2ccccc12	2.0%	·	-8.4	·	·
CN(CCOc1ccc(Cl)cc1)C(=O)c1cc(-c2ccco2)nc2ccccc12	3.1%	17.1	42.0*	0.1%	31.7%
O=C(O)C1(S(=O)(=O)CCC(F)=C(F)F)CC1	-0.9%	-4.0	3.6	-0.1%	-5.9%
O=C(CSC1=NCCN1)Nc1cccc(C(F)(F)F)c1	-0.6%	-65.4*	-11.2	0.1%	12.8%
O=C(Cc1c(Sc2ccccc2)c2ccccc2n1Cc1ccccc1)NCCO	5.0%	-73.0*	-24.3	0.2%	-22.6%
N#C[C@@H]1C[C@@H]2C[C@@H]2N1C(=O)[C@@H](N)C12CC3CC(CC(O)(C3)C1)C2	·	·	-24.3	·	·
COc1ccc(OCCCNCCc2ccccc2)cc1	0.0%	-52.4*	-26.6	2.9%	-20.9%
COc1ccccc1/C=C/C(=O)NCC(=O)N/N=C/c1cc(Br)ccc1OC	9.2%	-71.4*	-22.3	-0.3%	-45.3%
CC(C)Cc1nnc(NC(=O)c2ccc3c(c2)OCCO3)s1	15.4%	-14.7	-3.3	0.3%	2.3%
